About 83,000 compounds went through this panel and 20% of them were active in at least one assay; those are over-represented in the sample as a whole.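 Activity criterion: percent growth below 10, measured after cells in 96-well plates were exposed to a single compound concentration for 48 hours.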 Unmarked numbers belong to inactive results. Activity calls are given as the source filed them.

Assay in all cases: NCI-60 one-dose screen, 48 h (100 = growth as untreated, 0 = no growth, -100 = all killed)
Settings in all cases: 10 µM unless noted

Assay [1] deals with SR leukemia.
In assay [2] the test system is RPMI-8226 leukemia.
The test system of assay [3] is OVCAR-8 ovarian.
For assay [4], the system named is OVCAR-5 ovarian.
Assay [5] has as its system OVCAR-4 ovarian.
In assay [6] the test system is SK-OV-3 ovarian.
Assay [7] concerns IGROV1 ovarian.
Assay [8] relates to NCI/ADR-RES ovarian.
The test system of assay [9] is T-47D breast.
For assay [10], the system named is BT-549 breast.
In assay [11] the test system is MDA-MB-435 melanoma.
The test system of assay [12] is SW-620 colon.
Assay [13] concerns MCF7 breast.
The subject of assay [14] is HCT-116 colon.
In assay [15] the test system is HCC-2998 colon.
Assay [16] concerns KM12 colon.
For assay [17], the system named is HS 578T breast.
The subject of assay [18] is OVCAR-3 ovarian.

For the molecule `COc1ccc2[nH]c(=O)c3c4ccccc4cn3c2c1`, the growth is -27.2% (active) in assay [1]; -59.6% (active) in [2]; 24.4% in [3]; 31.4% in [4]; 49.1% in [5]; 32.8% in assay [6]. Moreover, the growth in [7] is 16.8%; in assay [8] it was 24.8%; in [9], 44.6%; in assay [10], 37.9%; in assay [11], -23.3% (active); in assay [12] it was 13.3%. Further, the growth in assay [13] was 17.1%; in assay [14] it was -28.9% (active); in [15], 31.3%; in assay [16] it was 10.4%.

`O=C(N/N=C/C=C\c1ccccc1)C(=O)N/N=C/C=C/c1ccccc1`: the growth in assay [1] is 103%; in [2], 102%; in [3], 105%; in [4], 112%; in assay [5], 112%; in assay [6], 111%. The growth in assay [7] is 106%; in assay [17] it was 116%; in assay [8], 110%; in assay [9] it was 100%; in assay [10], 102%; in assay [11], 121%. Moreover, the growth in assay [12] was 106%; in [13] it was 100%; in assay [14], 104%; in assay [15], 109%; in assay [16], 109%.

With `COc1cc(NC(N)=NCCC(C)(C)c2ccc(C(F)(F)F)cc2)ncc1C#N`, the growth is -49% (active) in [1]; -48.7% (active) in assay [2]; 24.4% in assay [3]; 47.2% in [4]; 18.9% in assay [5]; 56.8% in assay [6]. The growth was 24.1% in [7]; 24% in [18]; 63% in assay [17]; -2.85% (active) in [9]; 53.9% in [10]; 17% in assay [11]. Besides, the growth in [12] is -0.0248% (active); in assay [13], -31.3% (active); in assay [14], -75.7% (active); in assay [15] it was -77.8% (active); in [16], 15.4%.

On to `Cc1ccc2nc(-c3cc4c([nH]c5ccccc54)c(-c4ccc(F)c(F)c4)n3)[nH]c2c1`, for which the growth in assay [1] is -18.8% (active); in assay [2] it was 47.4%; in assay [3], 78.3%; in assay [4], 113%; in assay [5], 69%; in assay [6] it was 109%. Also, the growth in assay [18] is 96.7%; in assay [17] it was 108%; in assay [8], 83%; in assay [9] it was 77.8%; in [10] it was 83.7%; in assay [11], 91.3%. The growth in assay [12] is 101%; in assay [13], 51.8%; in assay [14], 15.2%; in assay [15], 88.6%; in assay [16], 72.4%.

Consider `CCCCN(CCCC)C(=N)c1ccnc2ccccc12`, for which the growth in assay [1] was 92.7%; in assay [2] it was 83.1%; in [3] it was 110%; in [4] it was 104%; in assay [5] it was 94%; in assay [6] it was 112%. Further, the growth in [7] was 98.3%; in assay [18], 104%; in assay [8], 110%; in assay [9] it was 118%; in assay [10], 120%; in assay [11], 105%. For the same molecule, the growth was 100% in [12], 104% in assay [14] and 102% in assay [15].

With `O=[N+]([O-])c1cc(Cl)c2[nH]c3c(Cl)cc([N+](=O)[O-])cc3c2c1`, the growth in assay [1] was 2.53% (active); in assay [2], 3.11% (active); in assay [3], -2.33% (active); in [4], 9.08% (active); in assay [5] it was -24.8% (active); in assay [6], -11.9% (active). In addition, the growth in assay [7] was 9.12% (active); in [18], 16.8%; in assay [8], 6.85% (active); in assay [9] it was 4.93% (active); in [10] it was -0.691% (active); in [11] it was -2.12% (active). Moreover, the figures for the growth in assay [12] and in assay [14] were 5.45% (active) and 2.09% (active), respectively.

Regarding `S=C(S)NCCc1c[nH]c2ccccc12`, the growth in [1] is 94.9%; in [2], 92.4%; in assay [3] it was 95.9%; in [4], 102%; in [5], 111%; in [6] it was 121%. The growth in assay [7] was 81.9%; in assay [18], 101%; in assay [17], 99.5%; in [9] it was 88%; in assay [10], 92.6%; in assay [11], 103%. Further, the growth was 101% in [12]; 94.4% in assay [13]; 96.1% in assay [14]; 115% in assay [15]; 96.7% in [16].

Regarding `Nc1cccc(-c2nc3sccn3c2-c2ccnc(NCCNS(=O)(=O)c3ccc(C(F)(F)F)cc3)n2)c1`, the growth in [1] is 35.4%; in assay [2], 61.7%; in assay [3], 38.3%; in assay [4], 90.5%; in assay [5], 43.2%; in [6], 53.5%. The growth is 36.3% in [7]; 53.4% in assay [18]; -15.1% (active) in [17]; 46.2% in assay [9]; 52.7% in assay [10]; 27% in assay [11]. Further, the growth was 100% in [12], 55.1% in [14] and 61.5% in assay [16].

As for `Nc1ccc(C(=O)CSc2nc3ccccc3[nH]2)cc1`, the growth was 110% in assay [1]; 103% in assay [2]; 105% in assay [3]; 102% in assay [4]; 110% in assay [5]; 105% in assay [6]. In addition, the growth in [7] was 112%; in assay [18], 107%; in assay [17] it was 109%; in assay [9], 109%; in [10] it was 94.5%; in assay [11], 96.1%. In addition, the growth in [12] is 101%; in assay [13], 92.9%; in [14], 97.3%; in [15] it was 100%; in [16], 103%.
